From PubChem
Autophagy HCS: modulators of autophagy; calls only at 10 µM (by protocol); AID 463193; MEF GFP-LC3 puncta imaging; test concentration mostly 10 µM; 0.98% of 190,000 active;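 active = percentage of spot-positive cells more than 3 SD above its plate mean, without a fluorescence outlier flag or 80% toxicity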;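 note: spot-positive cell cutoff set from DMSO-treated cells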
Ins promoter up: MIN6 insulin promoter up-regulation; MIN6 insulin promoter-GFP reporter, high-content imaging; hits give high values; z-score at 5 µM; 0.3% of 190,000 active;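 active = z-score above 3 at 5 µM with at least 500 cells counted in the well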
bCat KO growth: beta-catenin-lacking colon tumor cell growth suppression; viability, % at 10 µM; HCT116 beta-catenin knockout viability, CellTiter-Glo, 60 h; hits give low values; 1.5% of 140,000 active;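 active = viability at or under a set limit, the compound median less 4 SD, cut at about 6% in these data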;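 note: 0% = Hyamine 1622 control at 20 µM and 100% = untreated cell control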
Insulin prom inh: TRM-6 insulin promoter activity inhibition; TRM-6 cells (human fetal islet line), insulin promoter-eGFP reporter, imaging; reporter expression induced with tamoxifen; inhibition, % at 2 µM; 0.9% of 130,000 active;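 active = inhibition above the mean plus 3 SD, with well images judged a real hit on visual review, cut at about 60% in these data, passing the limit was not always enough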
HCT116 PTEN-null: growth suppressors of cells with PTEN tumor suppressor deletion. viability, % at 10 µM. AID 827. 1.2% of 140,000 active. HCT116 PTEN-null viability, CellTiter-Glo, 60 h; hits give low values;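 active = viability at or below a set limit, 4 SD under the median of all tested compounds, cut at about 3.7% in these data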;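 note: PTEN knockout HCT116 line with beta catenin targeted HCT116 as companion control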
L major viab: Leishmania major promastigote growth inhibition; Leishmania major promastigotes, resazurin fluorescence viability; inhibition, % at 10 µM; 9% of 200,000 active; AID 1063; in the data active = inhibition above about 50%;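 note: promastigotes grown with compound for 44 hours at 28 °C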
Starred values were filed as active, the others as inactive; ! = repeats disagree. Compounds with a hit are over-represented: about 9.6% of the library has one in this group of screens.

Results for Oc1ccc(CN2CCCCC2)c2cccnc12 ?
Autophagy HCS: inactive; bCat KO growth: 2.3*; Insulin prom inh: -389; HCT116 PTEN-null: 1.2*; L major viab: 101*

What do the screens show for `COc1cc(CNCCNC(=O)c2nonc2N)ccc1OCc1ccc(Cl)cc1`?
Autophagy HCS: inactive; Ins promoter up: -1; L major viab: 98*

How did O=C(NNc1ccc([N+](=O)[O-])cc1)C1CC2CCCC(C1)C2=O (centres undefined) do in these assays?
Autophagy HCS: inactive; Ins promoter up: 0.4; bCat KO growth: 90; Insulin prom inh: 47; HCT116 PTEN-null: 95; L major viab: 1

How did O=C(Cn1nc(-c2ccccc2)ccc1=O)NCC1COCCO1 (centres undefined) do in these assays?
Autophagy HCS: inactive; bCat KO growth: 89; Insulin prom inh: 100*; HCT116 PTEN-null: 94; L major viab: -2

Results for CCN(CC)CCOC(=O)c1c(C)oc2ccc(OC)cc12 ?
Autophagy HCS: inactive; Ins promoter up: -0.19; bCat KO growth: 86; HCT116 PTEN-null: 95; L major viab: 100*

Results for CC(C)=CCN1CCN(Cc2cccnc2)CC1CCO (centres undefined) ?
Autophagy HCS: inactive; L major viab: -7

What do the screens show for `O=C(Cc1ccc(Cl)cc1)Nc1ccc(NC(=O)c2cccs2)cc1`?
Autophagy HCS: active; Ins promoter up: 0.26; Insulin prom inh: -13; L major viab: -2

How did O=C(NC(Nc1nc2ccc([N+](=O)[O-])cc2s1)(C(F)(F)F)C(F)(F)F)c1cccnc1 do in these assays?
Autophagy HCS: inactive; Ins promoter up: -4; bCat KO growth: 2.2*; Insulin prom inh: -3; HCT116 PTEN-null: 3.0*; L major viab: 21

Results for COc1ccc(NS(=O)(=O)c2ccc(NC(=S)NC(=O)c3ccc(Br)cc3)cc2)nn1 ?
Autophagy HCS: inactive; Ins promoter up: -0.03; bCat KO growth: 105; Insulin prom inh: 22; HCT116 PTEN-null: 100; L major viab: 85*

How did CC(=O)Nc1c([N+](=O)[O-])cc(C)c(Cl)c1[N+](=O)[O-] do in these assays?
Autophagy HCS: inactive; Ins promoter up: -1; L major viab: 16

What do the screens show for `C(=C\c1nc(-c2cccnc2)no1)/c1ccccc1`?
Autophagy HCS: inactive; Ins promoter up: -1.6; Insulin prom inh: 70*; L major viab: 1

What do the screens show for `CCc1ccc(NC(=O)CSc2nnc(CNC(=O)c3c(F)cccc3Cl)o2)cc1`?
Autophagy HCS: inactive; Ins promoter up: -0.27; bCat KO growth: 90; Insulin prom inh: 32; HCT116 PTEN-null: 94; L major viab: -3

Results for COc1cc(-c2nnc(CSc3nnc(Nc4ccc(Oc5ccccc5)cc4)s3)o2)cc(OC)c1OC ?
Autophagy HCS: inactive; Ins promoter up: 0; bCat KO growth: 70; HCT116 PTEN-null: 67; L major viab: 77*

Results for CCCCCn1nc(-c2ccccc2)c2nc3ccccc3nc21 ?
Autophagy HCS: active; bCat KO growth: 76; Insulin prom inh: 20; HCT116 PTEN-null: 70; L major viab: 6

What do the screens show for `CCN1CCN(C(=O)c2ccc(COc3ccc(Cl)cc3)o2)CC1`?
Autophagy HCS: inactive; Ins promoter up: -0.14; bCat KO growth: 89; Insulin prom inh: 49; HCT116 PTEN-null: 83; L major viab: 84*

What do the screens show for `O=C(NCCOC(=O)c1ccccc1C(=O)OCCNC(=O)c1cccnc1)c1cccnc1`?
Autophagy HCS: inactive; Ins promoter up: -0.67; bCat KO growth: 98; Insulin prom inh: -12; HCT116 PTEN-null: 109; L major viab: 1

What do the screens show for `Cc1[nH]n(-c2ccccc2)c(=O)c1Sc1ccc(Cl)cc1`?
Autophagy HCS: inactive; Ins promoter up: 0.25; bCat KO growth: 88; Insulin prom inh: 11; HCT116 PTEN-null: 97; L major viab: -4

Results for CCNC(=O)COc1cccc2ccccc12 ?
Autophagy HCS: inactive; Ins promoter up: 0.47; bCat KO growth: 88; Insulin prom inh: -3; HCT116 PTEN-null: 88; L major viab: 0

What do the screens show for `COc1ccc(CN2CCC(C(=O)N3CCN(c4ccccc4F)CC3)CC2)cc1OC`?
Autophagy HCS: inactive; Ins promoter up: 0.45; bCat KO growth: 88; Insulin prom inh: 16; HCT116 PTEN-null: 84; L major viab: -2

Results for CC(=O)c1ccc(N2CCN(C(=O)CCCn3c(=O)[nH]c4ccccc4c3=O)CC2)cc1 ?
Autophagy HCS: inactive; Ins promoter up: -0.44; Insulin prom inh: 13; L major viab: 10

How did Cc1cc(CNC(=O)COc2c(F)c(F)cc(F)c2F)c2ccccc2n1 do in these assays?
Autophagy HCS: inactive; Ins promoter up: 0.75; Insulin prom inh: -26; L major viab: -6

How did CCOc1cc(CNCc2cccs2)cc(Br)c1OC do in these assays?
Autophagy HCS: inactive; Ins promoter up: 1.4; bCat KO growth: 69; HCT116 PTEN-null: 75; L major viab: 3

How did COC(=O)c1ccccc1NC(=O)C1CC(=O)N(c2ccc(F)cc2)C1 (centres undefined) do in these assays?
Autophagy HCS: inactive; Ins promoter up: 1.5; bCat KO growth: 94; Insulin prom inh: 71*; HCT116 PTEN-null: 87; L major viab: 4

What do the screens show for `Cc1c(C(=O)OC2CCCC2C)[nH]c2c1C(=O)CCC2` (centres undefined)?
Autophagy HCS: inactive; bCat KO growth: 79; Insulin prom inh: -14; HCT116 PTEN-null: 80; L major viab: -2

How did COc1cccc(CN2CCN(Cc3c(C)nn(C(C)C)c3C)CC2CCO)c1 (centres undefined) do in these assays?
Autophagy HCS: inactive; Ins promoter up: 0.42; Insulin prom inh: 39; L major viab: -4

How did C/C(N)=C(/C#N)C(=O)CSc1nnc(Nc2ccccc2C)s1 do in these assays?
Autophagy HCS: inactive; Ins promoter up: 1.7; bCat KO growth: 109; Insulin prom inh: 35; HCT116 PTEN-null: 99; L major viab: 0

Results for CC(C)c1ccc2nc3sc(C(=O)N4CCc5ccccc5C4)c(N)c3cc2c1 ?
Autophagy HCS: inactive; Ins promoter up: 0.87; bCat KO growth: 84; HCT116 PTEN-null: 84; L major viab: 0

Results for Cc1cc(=O)[nH]c2ccccc12 ?
Autophagy HCS: inactive; Ins promoter up: -0.38; bCat KO growth: 92; Insulin prom inh: 45; HCT116 PTEN-null: 92; L major viab: -2

How did COc1cc(CNc2ccc3[nH]c(=O)[nH]c3c2)cc(Cl)c1OCC(=O)NC(C)(C)C do in these assays?
Autophagy HCS: inactive; Ins promoter up: -0.12; bCat KO growth: 94; Insulin prom inh: -61; HCT116 PTEN-null: 98; L major viab: 10

Results for CCCC(O)(c1ccc(Cl)cc1)C(CN1CCOCC1)c1ccccc1 (centres undefined) ?
Autophagy HCS: inactive; Ins promoter up: -0.96; bCat KO growth: 51; HCT116 PTEN-null: 55; L major viab: 73*

Results for CCC1CCCCN1C(=O)CSc1nnc(-c2ccco2)o1 (centres undefined) ?
Autophagy HCS: inactive; Ins promoter up: -1.4; bCat KO growth: 94; Insulin prom inh: 86*; HCT116 PTEN-null: 98; L major viab: -4

Results for Cc1cccc(C)c1OCc1n[nH]c(=S)n1-c1ccccc1 ?
Autophagy HCS: inactive; Ins promoter up: -0.47; Insulin prom inh: 46; L major viab: 0

How did O=S(=O)(N1CCCCC1)N1CCN(S(=O)(=O)N2CCCCC2)CC1 do in these assays?
Autophagy HCS: inactive; Ins promoter up: 0.08; bCat KO growth: 100; Insulin prom inh: 0; HCT116 PTEN-null: 93; L major viab: -4

What do the screens show for `CN(C)c1oc(-c2ccccc2Cl)nc1P(=O)(c1ccccc1)c1ccccc1`?
Autophagy HCS: inactive; Ins promoter up: -0.07; bCat KO growth: 79; Insulin prom inh: -54; HCT116 PTEN-null: 60; L major viab: 96*
